# HT1080 IDH1KD tx = qHTS for induction of synthetic lethality in tumor cells producing 2HG: qHTS for the HT-1080-IDH1KD cell line. 360,000 tested, 2% active. Potency, µM (top dose mostly 46.1 µM), for inactives: at the highest dose activity, negative = toxicity, most hits filed as cytotoxic. HT-1080 IDH1 knockdown viability, ATP luminescence, 48 h. AID 686971, 2013;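 further: potency means the concentration at half of the fitted maximal effect; 0% = DMSO wells and -100% = cell-free medium wells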
#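 IDH1KD HT-1080 cells, 750/well, RPMI + 5% FBS; compound pinned after 2 h settling; 48 h, 37 °C; CellTiter-Glo luminescence; % activity normalised to DMSO and no-cell wells; curves fitted, classed by r2 and efficacy.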
# IL1B secr inh = qHTS for Inhibitors of Inflammasome Signaling: IL-1-beta AlphaLISA Primary Screen. THP-1 LPS/ATP IL-1B secretion, AlphaLISA, 16 h; hits give low values. activity change, % at 57.5 µM. 360,000 tested, 4.7% active. AID 743279, 2014; in the data active means activity change below about -50%; inconclusive means mostly about -30% to -49%
#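 Secreted IL-1B measured by AlphaLISA bead assay after 16 h compound exposure of THP-1 cells; compounds (final up to 57.5 uM) added 1 h before LPS (250 ng/mL) and ATP (1.25 mM) stimulation; lower signal means less secretion.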
# HT1080NT lethal = qHTS for induction of synthetic lethality in tumor cells producing 2HG: qHTS for the HT-1080-NT fibrosarcoma cell line; HT-1080-NT fibrosarcoma viability, CellTiter-Glo ATP luminescence, 48 h; Potency, µM (top dose mostly 46.1 µM), inactives show top-dose activity, negative = less viability, usual class: cytotoxic; 360,000 tested, 1.6% active; AID 686970, 2013;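 further: NT is the 2HG producing partner of a matched IDH1 knockdown line; potency means the concentration at half of the fitted maximal effect; 0% = DMSO-treated cells and -100% = media-only wells without cells; nearly all actives have a fitted effect of over 55% in size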
#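 Compounds were tested in concentration-response format on HT-1080-NT cells for 48 hours at 37 degrees C. Cell viability came from CellTiter-Glo luminescence; curves were classified by r2, response magnitude and activity.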
# DT40 TDP1 no CPT = qHTS for Inhibitors of human tyrosyl-DNA phosphodiesterase 1 (TDP1): qHTS in cells in absence of CPT; DT40 Tdp1-/- hTDP1 cells, no CPT, ATP luminescence, 48 h; Potency, µM (top dose mostly 46.2 µM), without a hit: top-dose activity change, negative = growth inhibition, actives largely listed as inhibitors; 420,000 tested, 15% active; further: potency means the concentration at half of the fitted maximal effect; nearly all actives have a fitted effect of over 55% in size
#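 Chicken DT40 Tdp1-/- cells stably complemented with human TDP1 were seeded at 400 cells/well with DMSO in place of 20 nM camptothecin. After compound pinning, cells grew at least 48 hr at 37 °C; viability read by CellTiter-Glo luminescence.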
# ELG1 DNA repair = qHTS screen for small molecules that inhibit ELG1-dependent DNA repair in human embryonic kidney (HEK293T) cells expressing luciferase-tagged ELG1; HEK293T ELG1-luciferase reporter, luminescence, 16 h; DNA damage induced by 5-fluorouridine; Potency, µM (top dose mostly 46.1 µM), for inactives: at the top dose activity change, negative = inhibition, actives largely listed as inhibitors; 330,000 tested, 2.3% active; AID 504467, 2011; further: potency means the concentration at half of the fitted maximal effect; nearly all actives have a fitted effect of over 55% in size
#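 Step one: seed 2,000 cells per well. Step two: pin-transfer compound or DMSO alongside 5-fluorouridine. Step three: incubate 16 hr, 37 °C, 5% CO2. Step four: add ONE-Glo, wait 30 min, read luminescence.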
# DT40 TDP1 CPT = qHTS for Inhibitors of human tyrosyl-DNA phosphodiesterase 1 (TDP1): qHTS in cells in presence of CPT. chicken DT40 Tdp1-/-;hTDP1 cells + 20 nM CPT, ATP luminescence, 48 h. Potency, µM (doses to about 46.2 µM), for the others: at the highest dose activity change, negative = growth inhibition, most hits filed as inhibitors. 420,000 tested, 12% active; further: potency means the concentration at half of the fitted maximal effect; nearly all actives have a fitted effect of over 55% in size
#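 Cell growth measured by CellTiter-Glo luminescence after a minimum 48 h, 37 C compound exposure with 20 nM CPT in Tdp1-knockout DT40 cells stably expressing hTDP1, seeded 400/well; qHTS titration format.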
# Starred values were filed as active, the others as inactive; ? = inconclusive; . = no result given. Shown are actives, neighbours in structure and some others; about 19% of the full set was active somewhere. Unless noted, the call rests on the fitted dose curve; in most records, active means well fitted curve in the direction sought with a large enough effect; inconclusive means small, poorly fitted or top-dose-only effect, or another doubt; inactive means no such curve, though single readings can be large; an effect the other way counts as inactive or inconclusive. Unless noted, on the % scale 0 is the no-effect control and ±100 the full control effect.
SMILES,HT1080 IDH1KD tx,IL1B secr inh,HT1080NT lethal,DT40 TDP1 no CPT,ELG1 DNA repair,DT40 TDP1 CPT
O=C(Nc1cccc(OCC(=O)N2CCOCC2)c1)c1cccc(Cl)c1,6%,37,?,5%,-7%,6%
Cc1ccc(CSc2nnc(-n3c(=O)c(C#N)cc4c(=O)n5cc(C)ccc5nc43)s2)cc1,.,.,.,-10%,.,9%
CCOC(=O)c1ccc(NC(=O)Cn2nnc(-c3ccccc3)n2)cc1,-24%,-20,-9%,?,6%,?
CCc1ccc(OCC(=O)Nc2c(C(=O)c3ccc(Br)cc3)oc3ccccc23)cc1,.,.,.,6%,.,-3%
CCC1(C)COC2(OC1)C(=O)Nc1ccccc12 (stereo not drawn),-3%,-51*,0%,-19%,-6%,-3%
O=C(Cc1cccs1)Nc1nc(-c2ccc(F)c(F)c2)cs1,-6%,.,-7%,1.5µM*,?,8.2µM*
COc1ccc([N+](=O)[O-])cc1NCC(=O)Nc1cccc(S(=O)(=O)N2CCCC2)c1,-1%,-10,-7%,16µM*,?,?
COc1cc2cc(C(c3nnnn3C3CCCC3)N3CCc4ccccc43)c(=O)[nH]c2cc1OC (stereo not drawn),-19%,17,-26%,?,-10%,?
CCN(CC)C(=O)CC(c1ccc(OC)cc1)c1c(OC)cc(OC)c2ccc(=O)oc12 (stereo not drawn),-6%,-23,-4%,?,13%,23µM*
Cc1ccc(N(CCC#N)C(=O)CSc2nnc3ccccn23)cc1,1%,-3,6%,11%,21%,6%
CC(C)(C)[C@H]1C=C(C(=O)NCc2ccccc2)O[C@@H](OCCCCO)C1,7%,-16,0%,-17%,.,-22%
Fc1ccc(-c2noc3ncnc(NCCc4ccc(Cl)cc4)c23)cc1,.,.,.,10µM*,.,15µM*
CCn1cc(C(=O)OCC(=O)Nc2ccccc2OC(F)F)c(=O)c2ccc(C)nc21,-13%,21,0%,?,-1%,-29%
CC1(C(=O)Nc2ccc(F)c(Cl)c2)Cc2c(-c3ccc(C(N)=O)cc3)ccnc2O1 (stereo not drawn),21µM*,-79*,?,18µM*,.,21µM*
CC1(C)OC(=CC=Nc2ccc(Cl)cc2)OC1(C)C,-3%,9,-23%,?,20%,-11%
O=C1c2[nH]nc(-c3ccc(F)cc3)c2C(c2ccccc2F)N1c1ccccc1 (stereo not drawn),.,.,.,21µM*,.,?
CCOC(=O)Cn1nnnc1CN(Cc1ccc(OC)cc1)Cc1cc2cc(C)cc(C)c2[nH]c1=O,-4%,0,-1%,26µM*,1%,23µM*
O=C(NCc1ccccn1)[C@@H]1CCCN1C(=O)[C@@H]1CCCN1C(=O)c1cccc2ccccc12,15%,-1,1%,-22%,.,-12%
O=C(Nc1ccc(OC(F)F)cc1)c1nc(S(=O)(=O)Cc2ccccc2F)ncc1Cl,.,.,.,1µM*,.,0.45µM*
O=C1CCC[C@@H]2CC(Nc3ccccc3)C[C@@H]3CCN1[C@H]23 (stereo partly drawn),.,.,.,-19%,.,?
CCCN1CCC(N2CCN(c3ccc([N+](=O)[O-])cc3)CC2)CC1,-10%,-1,-9%,21µM*,-11%,?
N#Cc1ccc(NC(=O)c2cc(-c3cccc(Cl)c3)on2)cc1,.,.,.,0%,.,0%
COc1ccc(/C=N/NC(=O)c2c(C)n(C)c3ccc(OC)cc23)c(OC)c1,7%,7,22%,?,-14%,-26%
O=C(Nc1cccc2c1CCCC2)c1cc(C2CCCCN2C(=O)c2cccs2)on1 (stereo not drawn),?,17,?,8.2µM*,.,8.2µM*
c1ccc2[nH]c(CN3CCN(c4ncnc5c4oc4ccccc45)CC3)nc2c1,-29%,?,?,23µM*,?,23µM*
SMILES,HT1080 IDH1KD tx,IL1B secr inh,HT1080NT lethal,DT40 TDP1 no CPT,ELG1 DNA repair,DT40 TDP1 CPT
Cc1c(C(C)C)c(=O)n(-c2ccccc2)n1C,.,.,.,-20%,.,6%
CCN1C(=O)N[C@@H](c2cccc(F)c2)C(C(C)=O)=C1C,9%,21,19%,-22%,.,-28%
O=C(Nc1nc(-c2ccc(F)c(F)c2)cs1)Nc1ccc(F)cc1F,-18%,-8,-27%,0.65µM*,20%,1.6µM*
COc1ccc(-c2cc(C(=O)N3CCN(c4ncccn4)CC3)c3ccccc3n2)cc1OC,-2%,?,-15%,?,6.5µM*,?
COC(=O)CNC(=O)C12CC3CC(C1)CC(c1ccc(C)cc1)(C3)C2,6%,14,7%,5%,-3%,-4%
Cc1ccnc(N/N=C/c2ccccc2)n1,-10%,-15,-18%,-21%,?,12%
CC(C)c1ccc(NC(=O)CN(C)C2=NS(=O)(=O)c3ccccc32)cc1,-1%,8,5%,?,.,?
CC1CCCCC1NC(=S)NC(=O)c1sc2ccccc2c1Cl (stereo not drawn),16%,36,10%,?,26%,-24%
COc1ccccc1N1CCN(C(=O)CSc2nc3ccccc3nc2N2CCCCC2)CC1,-11%,-10,1%,?,16µM*,?
CCOC(=O)c1c(NC(C)=O)sc2c1CCC(C=O)=C2Sc1ccccc1,7.1µM*,-100*,14µM*,6.5µM*,?,6.5µM*

# Screening results (PubChem BioAssay)
